Measured values reported in PubChem BioAssay (EPA / NIEHS).
Inconclusive results are not listed. Calls of active or inactive are those of the source. The calls were made as follows, unless noted: active = hit-call score of the fitted dose curve at least 0.9, where 1 is the maximum; inactive = score below 0.9.

Assays:
[1] = CCTE_Simmons_MITO_basal_resp_rate: CCTE's HepG2 Seahorse XF Respirometric Screening Assay at Basal Respiratory State, Simmons Lab (AID 2284001); details: actives raise or lower the signal
Outline: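 Basal-phase OCR in HepG2 cells, read at 6-min intervals across a 72-min run, with test compound injected at 125 nM–100 uM final (7 points). Fitted both directions against DMSO; three biological replicates per concentration.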

[2] = CCTE_Simmons_MITO_max_resp_rate: CCTE's HepG2 Seahorse XF Respirometric Screening Assay at Maximal Respiratory State [uncoupled], Simmons Lab (AID 2284002); details: actives raise or lower the signal
Outline: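 HepG2 oxygen consumption was read on a Seahorse XF96 after FCCP uncoupler injection, following test compound injection; 7 concentrations, 125 nM–100 uM final, three biological replicates. Bidirectional fitting against DMSO vehicle baseline.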

[3] = CCTE_Simmons_MITO_inhib_resp_rate: CCTE's HepG2 Seahorse XF Respirometric Screening Assay at Inhibited Respiratory State [full ETC block], Simmons Lab (AID 2284006); details: actives raise or lower the signal
Outline: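 This endpoint is the respiration rate remaining after rotenone/antimycin A block, in HepG2 cells on a Seahorse XF96. Chemicals spanned 125 nM–100 uM final, in three biological replicates. OCR was read every 6 minutes for 72 minutes and compared with DMSO vehicle.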

[4] = CCTE_Harrill_HTTr_Apoptosis_MCF7: CCTE's 6-hour Apoptosis Assessment for the High-Throughput Transcriptomics (HTTr) Platform, in MCF-7 cells cultured in DMEM + 10% fetal bovine serum, Harrill Lab (AID 2284011)
Outline: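 MCF-7 cells in DMEM + 10% fetal bovine serum were exposed to chemicals for 6 hours over an eight-point dilution series. Caspase-3/7 activation was imaged by high content imaging with CellEvent Caspase 3/7 Green; bidirectional fitting used DMSO as baseline.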

[5] = CCTE_Shafer_MEA_acute_firing_rate_mean: CCTE's Neural Acute Assay for Mean Firing Rate, Shafer Lab (AID 2284009);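 also: analyzed for loss of signal so actives lower firing rate relative to DMSO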
Outline: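 Primary rat cortical neurons on 16-electrode MEA wells were exposed on DIV 13 or 15 to compound (0.03-40 uM). Spike counts per recording time, averaged over electrodes, were compared between 40-min baseline and 40-min post-exposure recordings as percent change.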

[6] = CCTE_Shafer_MEA_acute_burst_number: CCTE's Neural Acute Assay for Single-Electrode Bursts, Shafer Lab (AID 2284013)
Outline: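 Primary rat cortical neurons on 16-electrode MEA wells, DIV 13 or 15, exposed to compound (0.03-40 uM; ≥3 wells); 40-min recordings at 37 C before and after treatment. Burst count expressed as percent change from baseline, DMSO as negative control.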

[7] = CCTE_Shafer_MEA_acute_burst_duration_mean: CCTE's Neural Acute Assay for Mean Burst Duration, Shafer Lab (AID 2284014);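 also: hits are decreases in mean burst duration relative to DMSO controls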
Outline: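 Mean burst duration was compared between a 40 min baseline and a 40 min recording in the presence of compound (0.03-40 uM, 37 C), giving percent change per well. Cultures were rat cortical neurons at DIV 13 or 15; wells needed ≥10 active electrodes.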

[8] = CCTE_Shafer_MEA_acute_burst_percentage_mean: CCTE's Neural Acute Assay for Percentage of Spikes in a Burst, Shafer Lab (AID 2284017);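 as to AC50: curve fitted for loss of signal so potency reflects decreased burst percentage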
Outline: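 Well-level mean burst percentage from a 40-min recording after compound (0.03-40 uM) expressed as percent change from a 40-min baseline at 37C. Cultures: primary rat cortical neurons on MEA, dosed on DIV 13 or 15; fitted downward relative to DMSO.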

[9] = CCTE_Shafer_MEA_acute_burst_percentage_std: CCTE's Neural Acute Assay for Standard Deviation of Burst Percentage, Shafer Lab (AID 2284018);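 also: fitted in the negative direction so actives lower burst percentage SD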
Outline: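 Value is percent change from baseline in the across-electrode SD of spikes-in-bursts percentage, wells with >/= 10 active electrodes. Acute 40-min exposure to 0.03-40 uM on DIV 13 or 15 rat cortical cultures, recorded at 37 C after 40-min baseline.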

[10] = CCTE_Shafer_MEA_acute_per_network_burst_spike_number_mean: CCTE's Neural Acute Assay for Average Number of Spikes in a Network Burst, Shafer Lab (AID 2284019);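 as to AC50: curve fitted for loss of signal so actives reduce spikes per network burst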
Outline: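 Percent change from baseline in mean spikes per network burst, spikes detected at 8x rms noise. Each compound at 0.03-40 uM in at least three wells of rat cortical cultures, recorded 40 min before and 40 min during exposure.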

[11] = CCTE_Shafer_MEA_acute_per_network_burst_spike_number_std: CCTE's Neural Acute Assay for Standard Deviation of Number of Spikes in a Network Burst, Shafer Lab (AID 2284020);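 also: fitted for decrease in spike-number SD versus DMSO so actives lower it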
Outline: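 Endpoint: percent change from 40 min baseline in standard deviation of spikes per network burst, after 40 min compound exposure (0.03-40 uM, 37 C). Cortical rat neurons on MEA at DIV 13 or 15; spikes detected at 8x rms noise, 300-5000 Hz band-pass.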

[12] = CCTE_Shafer_MEA_acute_per_network_burst_electrodes_number_mean: CCTE's Neural Acute Assay for Mean Number of Electrodes in a Network Burst, Shafer Lab (AID 2284021);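 also: curves fitted for decreases only so hits reduce electrodes per burst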
Outline: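 Rat primary cortical neurons on 16-electrode MEA wells were recorded 40 min at baseline on DIV 13 or 15, then 40 min after compound (0.03-40 uM), at 37 C. Value is percent change per well, fitted in loss direction versus DMSO.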

[13] = CCTE_Shafer_MEA_acute_network_burst_percentage: CCTE's Neural Acute Assay for Percentage of Network Bursts, Shafer Lab (AID 2284022);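 also: curves fitted for loss so actives lower network burst percentage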
Outline: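 Primary rat cortical neurons on 16-electrode MEA wells, treated on DIV 13 or 15 with compound (0.03-40 uM); 40-min baseline and 40-min post-exposure recordings at 37 C. Value is percent change in spikes within network bursts versus baseline, DMSO negative control.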

[14] = CCTE_Harrill_HTTr_CellCount_MCF7: CCTE's Cell Proliferation Assessment for the High-Throughput Transcriptomics (HTTr) Platform, Harrill Lab (AID 2284012; active = hit-call score of the fitted dose curve at least 0.9, where 1 is the maximum;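 also: cells exposed to compound for six hours; intended direction is loss of nuclei count meaning fewer cells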)
Outline: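 Cell count from high-content imaging of Hoechst-labeled nuclei serves as viability/growth readout. Chemicals were applied to MCF-7 cells in eight concentrations for six hours, with fitting in both directions relative to DMSO.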

[15] = CCTE_Harrill_HTTr_Viability_MCF7: CCTE's 6-hour Cell Viability Assessment for the High-Throughput Transcriptomics (HTTr) Platform, in MCF-7 cells cultured in DMEM + 10% fetal bovine serum, Harrill Lab (AID 2284010)
Outline: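 Propidium iodide exclusion, imaged by high-content analysis, gauged viability after a six-hour exposure across eight concentrations. Cells were MCF-7 grown in DMEM with 10% fetal bovine serum; fits run in both directions against DMSO.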

Measured: AC50

COc1nc(NC(C)C)nc(NC(C)C)n1
inactive: [2] | [3] | [4]
active: [1] 32.6 µM

CCc1nn(C)c(C(=O)NCc2ccc(C(C)(C)C)cc2)c1Cl
active: [1] 0.928 µM | [2] 0.496 µM
inactive: [3] | [4]

C=CCC1=C(C)[C@@H](OC(=O)[C@@H]2[C@@H](C=C(C)C)C2(C)C)CC1=O
active: [2] 47.4 µM | [5] 4.06 µM | [6] 4.02 µM | [8] 36.5 µM | [12] 10.8 µM | [13] 31 µM
inactive: [3] | [4] | [7] | [9] | [10] | [11]

COC(=O)c1ccccc1C(=O)OC
inactive: [4]

CNC(=S)S
inactive: [4] | [14]

CC(Oc1ccc(Cl)cc1Cl)C(=O)O (stereo not given)
not listed: [1] | [2] | [3] | [14] | [15]
inactive: all other assays above

COc1ccc(C(c2ccc(OC)cc2)C(Cl)(Cl)Cl)cc1
active: [8] 19.9 µM | [12] 6.83 µM | [13] 19.9 µM
not listed: [1] | [2] | [3] | [15]
inactive: all other assays above

O=C(O)c1nc(Cl)ccc1Cl
not listed: [1] | [2] | [3] | [14] | [15]
inactive: all other assays above

Fc1ccc(Oc2ccnc3cc(Cl)cc(Cl)c23)cc1
not listed: [1] | [2] | [3] | [14] | [15]
inactive: all other assays above

COC(=O)C=C(C)OP(=O)(OC)OC
inactive: [4] | [14]

Oc1ccccc1-c1ccccc1
inactive: [1] | [2] | [3] | [15] | [4] | [14]

CNC(=O)ON=CC(C)(C)SC
not listed: [1] | [2] | [3] | [14] | [15]
inactive: all other assays above

CCNc1nc(Cl)nc(NCC)n1
inactive: [4] | [14]

CCNc1nc(Cl)nc(NC(C)C)n1
active: [8] 13.9 µM
not listed: [1] | [2] | [3]
inactive: all other assays above

Cc1c(F)c(F)c(COC(=O)C2C(/C=C(\Cl)C(F)(F)F)C2(C)C)c(F)c1F (stereo not given)
inactive: [4] | [14] | [7] | [9]
active: [5] 0.581 µM | [6] 0.226 µM | [8] 0.24 µM | [10] 0.0326 µM | [11] 0.0979 µM | [12] 0.145 µM | [13] 0.567 µM

COP(N)(=O)SC (stereo not given)
not listed: [1] | [2] | [3] | [14]
inactive: all other assays above

CCOc1cc(Oc2ccc(C(F)(F)F)cc2Cl)ccc1[N+](=O)[O-]
inactive: [4] | [14]
